Source: article PMC5700166
Substitutions are numbered along the chain they refer to.

Legend:
Experiment in all cases: protein-binding microarray (PBM); PBM: ~300 nM protein, 6 mM HEPES pH 7.8, 80 mM KCl, 0.5 mM EDTA, 0.5 mM EGTA, 6% glycerol, 35 ng/ul poly-dIdC, 1% milk, 1 h, room temperature; Ap Aiptasia and Nv Nematostella (sea anemones) / Co Capsaspora / Aq Amphimedon (sponge) / Dm Drosophila / Hu human; RHD is the Rel homology domain; high values mean tight binding
Conditions in all cases: dsDNA, one strand shown
GST-Ap-NF-kB RHD = molecular target: T1, GST-Ap-NF-kB RHD (Exaiptasia pallida (Aiptasia), UniProt A0A913YAJ5 2-422)
T1 sequence: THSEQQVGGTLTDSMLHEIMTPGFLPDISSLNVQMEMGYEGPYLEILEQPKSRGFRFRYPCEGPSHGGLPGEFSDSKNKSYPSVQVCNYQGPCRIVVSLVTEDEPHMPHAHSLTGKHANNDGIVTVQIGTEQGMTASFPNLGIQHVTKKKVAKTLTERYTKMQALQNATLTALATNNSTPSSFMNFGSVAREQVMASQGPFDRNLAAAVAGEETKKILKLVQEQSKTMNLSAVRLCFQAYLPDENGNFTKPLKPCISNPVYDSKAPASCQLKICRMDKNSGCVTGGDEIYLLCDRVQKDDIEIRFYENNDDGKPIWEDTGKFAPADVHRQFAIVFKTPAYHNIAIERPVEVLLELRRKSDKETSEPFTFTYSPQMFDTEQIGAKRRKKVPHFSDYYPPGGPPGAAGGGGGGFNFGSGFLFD

[1] = molecular target: T2, GST-Nv-NF-kB (Cys allele) (Nematostella vectensis, UniProt E5G601 2-411)
T2 sequence: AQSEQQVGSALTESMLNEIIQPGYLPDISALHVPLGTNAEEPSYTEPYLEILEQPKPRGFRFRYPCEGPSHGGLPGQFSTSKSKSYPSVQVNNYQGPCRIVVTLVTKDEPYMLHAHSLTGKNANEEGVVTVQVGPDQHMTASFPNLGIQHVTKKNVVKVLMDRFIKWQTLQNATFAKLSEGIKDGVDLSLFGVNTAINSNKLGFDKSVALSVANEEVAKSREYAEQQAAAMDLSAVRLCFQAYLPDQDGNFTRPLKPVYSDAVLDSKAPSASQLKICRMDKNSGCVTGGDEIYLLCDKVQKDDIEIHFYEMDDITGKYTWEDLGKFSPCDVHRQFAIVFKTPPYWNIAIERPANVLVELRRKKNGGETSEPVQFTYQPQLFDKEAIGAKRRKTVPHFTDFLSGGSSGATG

[2] = molecular target: T3, GST-Nv-NF-kB (Ser allele) (Nematostella vectensis, UniProt A7UNT2 2-411)
T3 sequence: T2 sequence with Q21R, C66S, S207N, E215Q, V217A, E225K, A268E, D399E

GST-Co-NF-kB = molecular target: T4, GST-Co-NF-kB (Capsaspora owczarzaki, UniProt F1ARL5 200-546)
T4 sequence: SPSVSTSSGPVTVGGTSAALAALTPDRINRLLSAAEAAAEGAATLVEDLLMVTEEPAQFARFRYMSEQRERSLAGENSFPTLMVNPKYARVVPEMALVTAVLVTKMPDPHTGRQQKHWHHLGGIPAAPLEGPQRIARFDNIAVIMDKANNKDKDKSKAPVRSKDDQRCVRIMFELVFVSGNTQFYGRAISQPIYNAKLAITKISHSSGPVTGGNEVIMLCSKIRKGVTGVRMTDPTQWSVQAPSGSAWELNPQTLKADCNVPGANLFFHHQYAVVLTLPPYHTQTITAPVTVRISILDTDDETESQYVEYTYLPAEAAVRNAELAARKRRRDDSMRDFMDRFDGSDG

GST-Dm-Relish = molecular target: T5, GST-Dm-Relish (Drosophila melanogaster, UniProt Q94527 99-473)
T5 sequence: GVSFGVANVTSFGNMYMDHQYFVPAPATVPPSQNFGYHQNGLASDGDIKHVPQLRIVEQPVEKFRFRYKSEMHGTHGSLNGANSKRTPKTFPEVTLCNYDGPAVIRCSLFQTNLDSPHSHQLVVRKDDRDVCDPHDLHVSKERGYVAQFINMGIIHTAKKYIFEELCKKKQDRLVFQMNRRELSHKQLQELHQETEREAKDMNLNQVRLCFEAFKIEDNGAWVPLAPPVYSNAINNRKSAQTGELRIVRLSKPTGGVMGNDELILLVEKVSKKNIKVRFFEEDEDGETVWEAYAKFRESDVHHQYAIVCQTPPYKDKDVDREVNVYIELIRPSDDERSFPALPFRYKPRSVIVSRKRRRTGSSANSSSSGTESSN

GST-Aq-NF-kB = molecular target: T6, GST-Aq-NF-kB (Amphimedon queenslandica, UniProt A9Y5G7 2-389)
T6 sequence: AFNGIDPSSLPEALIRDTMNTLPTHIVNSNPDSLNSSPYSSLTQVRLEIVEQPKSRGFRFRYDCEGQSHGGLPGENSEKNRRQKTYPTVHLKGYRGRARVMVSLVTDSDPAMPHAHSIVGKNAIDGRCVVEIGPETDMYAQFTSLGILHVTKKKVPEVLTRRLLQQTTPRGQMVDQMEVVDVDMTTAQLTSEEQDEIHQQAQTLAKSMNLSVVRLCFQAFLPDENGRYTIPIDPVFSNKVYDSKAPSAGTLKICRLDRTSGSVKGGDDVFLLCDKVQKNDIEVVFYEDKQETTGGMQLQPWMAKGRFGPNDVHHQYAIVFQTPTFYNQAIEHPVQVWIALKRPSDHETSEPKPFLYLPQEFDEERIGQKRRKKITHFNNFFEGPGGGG

GST-Hu-p50 = GST-Hu-p50 (Homo sapiens, UniProt P19838 7-356)
GST-Hu-p50, sequence (P19838 7-356): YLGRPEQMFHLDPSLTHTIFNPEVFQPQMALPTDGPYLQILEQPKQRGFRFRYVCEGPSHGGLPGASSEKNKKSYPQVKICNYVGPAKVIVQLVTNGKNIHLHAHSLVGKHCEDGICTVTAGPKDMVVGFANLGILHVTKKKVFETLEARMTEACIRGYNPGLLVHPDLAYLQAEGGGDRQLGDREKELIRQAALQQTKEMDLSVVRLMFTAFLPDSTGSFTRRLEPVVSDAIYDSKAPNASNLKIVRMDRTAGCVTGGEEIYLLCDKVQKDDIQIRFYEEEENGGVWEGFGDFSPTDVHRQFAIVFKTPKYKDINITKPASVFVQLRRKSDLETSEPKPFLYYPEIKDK

Sequence	binding signal (GST-Ap-NF-kB RHD)	binding signal [1]	binding signal [2]	binding signal (GST-Co-NF-kB)	binding signal (GST-Dm-Relish)	binding signal (GST-Aq-NF-kB)	binding signal (GST-Hu-p50)
CCGATTAACATCAAAATCCCAGGTGATGTTAATCGGGTCTTGATTCGCTTGACGCTGCTG	2.06 z-score	1.42 z-score	1.85 z-score	1.6 z-score	5.57 z-score	2.06 z-score	3.17 z-score
CCGATTAACATCAGGGGAAATCATGATGTTAATCGGGTCTTGATTCGCTTGACGCTGCTG	7.92 z-score	8.72 z-score	11.1 z-score	7.67 z-score	5.47 z-score	5.97 z-score	6.18 z-score
CCGATTAACATCAGGGGAATTCATGATGTTAATCGGGTCTTGATTCGCTTGACGCTGCTG	9.45 z-score	10.8 z-score	10.8 z-score	6.94 z-score	7.6 z-score	7.5 z-score	6.83 z-score
CCGATTAACATCAAAAAGTCCCTTGATGTTAATCGGGTCTTGATTCGCTTGACGCTGCTG	7.48 z-score	10.3 z-score	9.76 z-score	1.63 z-score	8.86 z-score	8.25 z-score	6.97 z-score
CCGATTAACATCAGGGAAAGTACTGATGTTAATCGGGTCTTGATTCGCTTGACGCTGCTG	3.95 z-score	6.4 z-score	6.18 z-score	2.93 z-score	8.65 z-score	7.76 z-score	5.43 z-score
CCGATTAACATCACAGAATTCCCTGATGTTAATCGGGTCTTGATTCGCTTGACGCTGCTG	5.09 z-score	6.44 z-score	6.81 z-score	3.6 z-score	4.28 z-score	5.42 z-score	4.93 z-score
CCGATTAACATCACGGGAAATTCTGATGTTAATCGGGTCTTGATTCGCTTGACGCTGCTG	5.1 z-score	6.52 z-score	5.98 z-score	5.06 z-score	3.57 z-score	6.47 z-score	4.83 z-score
CCGATTAACATCAGGAATCCCCATGATGTTAATCGGGTCTTGATTCGCTTGACGCTGCTG	8.61 z-score	8.08 z-score	7.76 z-score	3.4 z-score	9.13 z-score	6.35 z-score	6.22 z-score
CCGATTAACATCAGGGGGAACCCTGATGTTAATCGGGTCTTGATTCGCTTGACGCTGCTG	8.64 z-score	7.75 z-score	7.25 z-score	8.49 z-score	9.93 z-score	8.13 z-score	6.39 z-score
CCGATTAACATCAAGGGAAATTCTGATGTTAATCGGGTCTTGATTCGCTTGACGCTGCTG	5.74 z-score	8.12 z-score	7.46 z-score	4.57 z-score	3.68 z-score	6.88 z-score	5.4 z-score
CCGATTAACATCAAAGTCTCCCCTGATGTTAATCGGGTCTTGATTCGCTTGACGCTGCTG	5.38 z-score	4.52 z-score	5.65 z-score	7.88 z-score	1.57 z-score	3.98 z-score	3.28 z-score
CCGATTAACATCAGGAACTCCCATGATGTTAATCGGGTCTTGATTCGCTTGACGCTGCTG	2.86 z-score	2.53 z-score	1.04 z-score	1.08 z-score	4.29 z-score	3.71 z-score	1.95 z-score
